# Assay results: PubChem BioAssay AID1159580 (chemical genetic matrix, 2015)
# Screen size: about 5,500 compounds; about 2,000 (36%) were called active. Not shown: some 18% with an inconclusive outcome. The list shows a part of the results. Values without a mark were called inactive. Cut-off read from the data, not from the text of the source: active = normalized growth mostly below about 0.91 (no sharp cut-off); inconclusive = no clear call, values can overlap the other calls; inactive = mostly above about 0.92.
# Test: chemical genetic growth profiling, strain panel (AID 1159580);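 note: tested at 20 µM; growth read once vehicle control cultures reached saturation at 30 °C; 1 = growth at the plate median or of vehicle wells; lower values mean less growth of the strain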
# Conditions: growth OD
structure (smiles),measurement,setting,value
C[C@]12CCC3C(CC[C@H]4C[C@@H](O)CC[C@]34C)C1CCC2=O (some centres undefined),normalized growth,"S. cerevisiae deletion strains, locus YKL068W, stronger effect = lower value",1.03
same,normalized growth,"S. cerevisiae deletion strains, locus YKL085W, strain MDH1 (second series), stronger effect = lower value",0.973
same,normalized growth,"S. cerevisiae deletion strains, locus YKL085W, strain MDH1, stronger effect = lower value",0.973
same,normalized growth,"S. cerevisiae deletion strains, locus YKL160W, strain elf1, stronger effect = lower value",0.919
same,normalized growth,"S. cerevisiae deletion strains, locus YKL190W, strain CNB1, stronger effect = lower value",0.862 (active)
same,normalized growth,"S. cerevisiae deletion strains, locus YKR001C, strain vps1, stronger effect = lower value",0.899 (active)
same,normalized growth,"S. cerevisiae deletion strains, locus YKR026C, strain gcn3, stronger effect = lower value",1.06
same,normalized growth,"S. cerevisiae deletion strains, locus YKR091W, strain srl3, stronger effect = lower value",1.05
same,normalized growth,"S. cerevisiae deletion strains, locus YLL001W, strain dnm1, stronger effect = lower value",0.923
same,normalized growth,"S. cerevisiae deletion strains, locus YLL026W, stronger effect = lower value",0.994
same,normalized growth,"S. cerevisiae deletion strains, locus YLL041C, strain sdh2, stronger effect = lower value",1.04
same,normalized growth,"S. cerevisiae deletion strains, locus YLR027C, strain aat2, stronger effect = lower value",0.939
same,normalized growth,"S. cerevisiae deletion strains, locus YLR039C, strain RIC1, stronger effect = lower value",0.388 (active)
same,normalized growth,"S. cerevisiae deletion strains, locus YLR058C, strain SHM2, stronger effect = lower value",0.799 (active)
same,normalized growth,"S. cerevisiae deletion strains, locus YLR102C, strain apc9, stronger effect = lower value",1.02
same,normalized growth,"S. cerevisiae deletion strains, locus YLR113W, strain HOG1, stronger effect = lower value",1.01
same,normalized growth,"S. cerevisiae deletion strains, locus YLR221C, strain rsa3, stronger effect = lower value",0.86 (active)
same,normalized growth,"S. cerevisiae deletion strains, locus YLR258W, strain gsy2, stronger effect = lower value",0.945
same,normalized growth,"S. cerevisiae deletion strains, locus YLR262C, strain YPT6 (second series), stronger effect = lower value",0.435 (active)
same,normalized growth,"S. cerevisiae deletion strains, locus YLR262C, strain YPT6, stronger effect = lower value",0.413 (active)
same,normalized growth,"S. cerevisiae deletion strains, locus YLR268W, strain sec22, stronger effect = lower value",0.834 (active)
same,normalized growth,"S. cerevisiae deletion strains, locus YLR320W, strain mms22, stronger effect = lower value",0.606 (active)
same,normalized growth,"S. cerevisiae deletion strains, locus YLR330W, strain CHS5, stronger effect = lower value",0.87 (active)
same,normalized growth,"S. cerevisiae deletion strains, locus YLR342W, strain FKS1 (second series), stronger effect = lower value",0.733 (active)
same,normalized growth,"S. cerevisiae deletion strains, locus YLR342W, strain FKS1, stronger effect = lower value",0.995
same,normalized growth,"S. cerevisiae deletion strains, locus YLR357W, strain rsc2, stronger effect = lower value",1.16 [resistant] (active)
same,normalized growth,"S. cerevisiae deletion strains, locus YLR370C, strain arc18, stronger effect = lower value",1.04
same,normalized growth,"S. cerevisiae deletion strains, locus YLR371W, strain rom2, stronger effect = lower value",1.03
same,normalized growth,"S. cerevisiae deletion strains, locus YLR384C, strain iki3, stronger effect = lower value",1.03
same,normalized growth,"S. cerevisiae deletion strains, locus YLR418C, strain cdc73, stronger effect = lower value",0.589 (active)
same,normalized growth,"S. cerevisiae deletion strains, locus YML016C, strain PPZ1, stronger effect = lower value",0.931
same,normalized growth,"S. cerevisiae deletion strains, locus YML032C, strain rad52, stronger effect = lower value",0.744 (active)
same,normalized growth,"S. cerevisiae deletion strains, locus YML120C, strain ndi1, stronger effect = lower value",0.935
same,normalized growth,"S. cerevisiae deletion strains, locus YML124C, strain tub3, stronger effect = lower value",0.944
same,normalized growth,"S. cerevisiae deletion strains, locus YMR058W, strain fet3, stronger effect = lower value",0.943
same,normalized growth,"S. cerevisiae deletion strains, locus YMR078C, strain ctf18, stronger effect = lower value",0.979
same,normalized growth,"S. cerevisiae deletion strains, locus YMR125W, strain sto1, stronger effect = lower value",1.06
same,normalized growth,"S. cerevisiae deletion strains, locus YMR129W, stronger effect = lower value",1.04
same,normalized growth,"S. cerevisiae deletion strains, locus YMR205C, strain PFK2, stronger effect = lower value",0.94
same,normalized growth,"S. cerevisiae deletion strains, locus YMR223W, strain ubp8, stronger effect = lower value",0.794 (active)
same,normalized growth,"S. cerevisiae deletion strains, locus YMR231W, strain pep5, stronger effect = lower value",1.01
same,normalized growth,"S. cerevisiae deletion strains, locus YMR263W, strain SAP30, stronger effect = lower value",0.925
same,normalized growth,"S. cerevisiae deletion strains, locus YMR307W, strain GAS1, stronger effect = lower value",0.963
same,normalized growth,"S. cerevisiae deletion strains, locus YNL067W, strain RPL9B, stronger effect = lower value",0.825 (active)
same,normalized growth,"S. cerevisiae deletion strains, locus YNL071W, strain lat1, stronger effect = lower value",0.663 (active)
same,normalized growth,"S. cerevisiae deletion strains, locus YNL153C, strain GIM3, stronger effect = lower value",0.747 (active)
same,normalized growth,"S. cerevisiae deletion strains, locus YNL183C, strain NPR1, stronger effect = lower value",0.874
same,normalized growth,"S. cerevisiae deletion strains, locus YNL209W, strain ssb2, stronger effect = lower value",0.965
same,normalized growth,"S. cerevisiae deletion strains, locus YNL233W, strain BNI4, stronger effect = lower value",0.747 (active)
same,normalized growth,"S. cerevisiae deletion strains, locus YNL248C, strain rpa49, stronger effect = lower value",0.888
same,normalized growth,"S. cerevisiae deletion strains, locus YNL250W, strain rad50, stronger effect = lower value",0.934
same,normalized growth,"S. cerevisiae deletion strains, locus YNL271C, strain bni1, stronger effect = lower value",0.94
same,normalized growth,"S. cerevisiae deletion strains, locus YNL298W, strain CLA4, stronger effect = lower value",0.869 (active)
same,normalized growth,"S. cerevisiae deletion strains, locus YNL307C, strain MCK1, stronger effect = lower value",0.366 (active)
same,normalized growth,"S. cerevisiae deletion strains, locus YNL322C, strain KRE1 (second series), stronger effect = lower value",1.03
same,normalized growth,"S. cerevisiae deletion strains, locus YNL322C, strain KRE1, stronger effect = lower value",0.908 (active)
same,normalized growth,"S. cerevisiae deletion strains, locus YNR049C, strain mso1, stronger effect = lower value",1.04
same,normalized growth,"S. cerevisiae deletion strains, locus YNR052C, strain pop2, stronger effect = lower value",0.768 (active)
same,normalized growth,"S. cerevisiae deletion strains, locus YOL006C, strain TOP1, stronger effect = lower value",0.425 (active)
same,normalized growth,"S. cerevisiae deletion strains, locus YOL012C, strain htz1",1.94
same,normalized growth,"S. cerevisiae deletion strains, locus YOL147C, strain pex11, stronger effect = lower value",0.803 (active)
same,normalized growth,"S. cerevisiae deletion strains, locus YOR001W, strain rrp6, stronger effect = lower value",0.847 (active)
same,normalized growth,"S. cerevisiae deletion strains, locus YOR061W, strain CKA2, stronger effect = lower value",0.91
same,normalized growth,"S. cerevisiae deletion strains, locus YOR069W, strain VPS5, stronger effect = lower value",0.913 (active)
same,normalized growth,"S. cerevisiae deletion strains, locus YOR070C, strain gyp1, stronger effect = lower value",0.903 (active)
same,normalized growth,"S. cerevisiae deletion strains, locus YOR080W, strain dia2, stronger effect = lower value",1.02
same,normalized growth,"S. cerevisiae deletion strains, locus YOR083W, strain WHI5, stronger effect = lower value",0.882 (active)
same,normalized growth,"S. cerevisiae deletion strains, locus YOR106W, strain vam3, stronger effect = lower value",0.909
same,normalized growth,"S. cerevisiae deletion strains, locus YOR136W, strain idh2, stronger effect = lower value",0.999
same,normalized growth,"S. cerevisiae deletion strains, locus YOR144C, strain elg1, stronger effect = lower value",0.973
same,normalized growth,"S. cerevisiae deletion strains, locus YOR184W, strain ser1, stronger effect = lower value",0.363 (active)
same,normalized growth,"S. cerevisiae deletion strains, locus YOR231W, strain MKK1, stronger effect = lower value",0.888
same,normalized growth,"S. cerevisiae deletion strains, locus YOR265W, strain rbl2, stronger effect = lower value",0.968
same,normalized growth,"S. cerevisiae deletion strains, locus YOR270C, strain vph1, stronger effect = lower value",0.682 (active)
same,normalized growth,"S. cerevisiae deletion strains, locus YOR290C, strain snf2, stronger effect = lower value",0.831 (active)
same,normalized growth,"S. cerevisiae deletion strains, locus YOR316C, strain cot1, stronger effect = lower value",0.96
same,normalized growth,"S. cerevisiae deletion strains, locus YPL051W, strain arl3, stronger effect = lower value",0.926
same,normalized growth,"S. cerevisiae deletion strains, locus YPL055C, strain LGE1, stronger effect = lower value",0.677 (active)
same,normalized growth,"S. cerevisiae deletion strains, locus YPL078C, strain atp4, stronger effect = lower value",0.898
same,normalized growth,"S. cerevisiae deletion strains, locus YPL106C, strain sse1, stronger effect = lower value",1.32 [resistant] (active)
same,normalized growth,"S. cerevisiae deletion strains, locus YPL240C, strain hsp82, stronger effect = lower value",1.01
same,normalized growth,"S. cerevisiae deletion strains, locus YPL241C, strain CIN2, stronger effect = lower value",0.975
same,normalized growth,"S. cerevisiae deletion strains, locus YPL256C, strain CLN2, stronger effect = lower value",0.951
same,normalized growth,"S. cerevisiae deletion strains, locus YPR119W, strain clb2, stronger effect = lower value",1.04
same,normalized growth,"S. cerevisiae deletion strains, locus YPR141C, strain kar3, stronger effect = lower value",1.03
same,normalized growth,"S. cerevisiae deletion strains, locus YPR163C, strain tif3, stronger effect = lower value",0.856 (active)
same,normalized growth,"S. cerevisiae deletion strains, locus YPR167C, strain met16, stronger effect = lower value",0.814 (active)
same,normalized growth,"S. cerevisiae deletion strains, strain wtn01, stronger effect = lower value",0.849 (active)
same,normalized growth,"S. cerevisiae strains, strain wild type, stronger effect = lower value",0.815 (active)
